Compound activity from PubChem.
DT40 TDP1 CPT: growth inhibition of DT40 Tdp1-/-;hTDP1 cells with camptothecin (screen for TDP1 inhibitors); chicken DT40 Tdp1-/-;hTDP1 cells + 20 nM CPT, ATP luminescence, 48 h; Potency, µM (top dose mostly 46.2 µM), for inactives: top-dose activity change, negative = growth inhibition, usual class: inhibitors; actives 12% (n = 420,000); AID 686979; further: on the % scale 0 is the no-effect control and ±100 the full control effect; nearly all actives have a fitted effect of over 55% in size
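Chicken DT40 Tdp1-/- cells complemented with human TDP1, 400 cells/well, exposed to compounds plus 20 nM camptothecin for at least 48 h at 37 C; viability read as ATP content by CellTiter-Glo luminescence.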
DT40 TDP1 no CPT: qHTS for Inhibitors of human tyrosyl-DNA phosphodiesterase 1 (TDP1): qHTS in cells in absence of CPT | DT40 Tdp1-/- hTDP1 cells, no CPT, ATP luminescence, 48 h | Potency, µM (series often up to 46.2 µM), for the others: at the highest dose activity change, negative = growth inhibition, hits mostly inhibitors | actives 15% (n = 420,000); further: on the % scale 0 is the no-effect control and ±100 the full control effect; nearly all actives have a fitted effect of over 55% in size
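Cells were dispensed at 400 per well, compounds added by pin tool, plates incubated ≥48 hr at 37 °C, then CellTiter-Glo added for 30 min at room temperature before luminescence reading. Line: DT40 Tdp1-/- complemented with hTDP1; camptothecin omitted.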
HT1080 IDH1KD tx: kills HT-1080 cells with IDH1 knockdown | HT-1080 IDH1 knockdown viability, ATP luminescence, 48 h | Potency, µM (series often up to 46.1 µM), without a hit: top-dose activity, negative = toxicity, usual class: cytotoxic | actives 2% (n = 360,000);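 further: 0% = DMSO wells and -100% = cell-free medium wells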
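CellTiter-Glo luminescence after 48 h compound exposure at 37 degrees C of IDH1-knockdown HT-1080 cells in 5% FBS RPMI. %Activity scaled between DMSO wells and cell-free media wells, with curves fitted and assigned curve classes.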
HepG2 viability: kills HepG2 cells in TGF-b inhibitor counter-screen; Potency, µM (titrated, usually from 46.1 µM), without a hit: top-dose activity change, negative = cytotoxicity, most hits filed as cytotoxic; actives 0.76% (n = 410,000); HepG2 CAGA-GFP viability, ATP luminescence, 18 h
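HepG2 CAGA-GFP cells (1000/well, DMEM with 1% FBS) received compound, then TGF-beta at 500 pg/mL final, and were incubated 18 hours at 37 degrees C. Viability was read by CellTiter-Glo luminescence. Media-only wells were set as complete cell-killing and DMSO as no toxicity.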
TGFb inhibitor: inhibitors of TGF-b signaling; actives 1.2% (n = 410,000); HepG2 CAGA-GFP TGF-b/SMAD3 reporter, GFP fluorescence, 18 h; TGF-beta stimulated, 500 pg/mL final; AID 588855; Potency, µM (top dose mostly 46.1 µM), inactives show at the top dose activity, negative = inhibition, most hits filed as inhibitors; further: on the % scale 0 is the no-effect control and ±100 the full control effect; nearly all actives have a fitted effect of over 65% in size
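GFP signal (ex488/em500-530) from TGF-beta-stimulated HEPG2 CAGA-GFP cells, 500 pg/mL final, 18 h at 37 degrees C in DMEM plus 1% FBS, normalized to unstimulated and DMSO-stimulated controls.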
HT1080NT lethal: kills 2HG-producing HT-1080-NT fibrosarcoma cells; AID 686970; HT-1080-NT fibrosarcoma viability, CellTiter-Glo ATP luminescence, 48 h; actives 1.6% (n = 360,000); Potency, µM (titrated, usually from 46.1 µM), for the others: at the highest dose activity, negative = less viability, most hits filed as cytotoxic;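 further: NT is the 2HG producing partner of a matched IDH1 knockdown line; 0% = DMSO-treated cells and -100% = media-only wells without cells; nearly all actives have a fitted effect of over 55% in size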
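HT-1080-NT fibrosarcoma cells (2HG-overproducing), 750 cells/well in RPMI with 5% FBS, dosed after 2 h and incubated 48 h at 37C. CellTiter-Glo luminescence normalized to DMSO and no-cell wells; concentration-response curves fitted and classed.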
An asterisk follows results filed as active; [ ] = another dose, or the depositor's remark. The list is not random: actives were taken first. Their share in the collection is about 17%. The call rests on the fitted dose curve; in most records, active means well fitted curve in the direction sought with a large enough effect; inconclusive means small, poorly fitted or top-dose-only effect, or another doubt; inactive means no such curve, though single readings can be large; an effect the other way counts as inactive or inconclusive. Potency means the concentration at half of the fitted maximal effect.

What do the screens show for `Cc1sc2ncnc(SCC(=O)Nc3ccc(S(=O)(=O)N4CCOCC4)cc3)c2c1C`?
DT40 TDP1 CPT: 23µM*; DT40 TDP1 no CPT: 29µM*; HT1080 IDH1KD tx: -14%; HepG2 viability: -4%; TGFb inhibitor: 3%; HT1080NT lethal: -11%

Results for Cn1c(O)c(C2=NNC(c3ccc(Cl)cc3)C2)c(=O)n(C)c1=O (configuration not stated) ?
DT40 TDP1 CPT: 26µM*; DT40 TDP1 no CPT: inconclusive; HT1080 IDH1KD tx: inconclusive; HepG2 viability: -3%; TGFb inhibitor: -6%; HT1080NT lethal: -27%

What do the screens show for `C[C@H]1CNC(=O)c2c(C(=O)Nc3ccc(CNC(=O)OC(C)(C)C)cc3)ncn21`?
DT40 TDP1 CPT: 15µM*; DT40 TDP1 no CPT: 9.2µM*; HT1080 IDH1KD tx: -9%; HepG2 viability: -9%; TGFb inhibitor: -33%; HT1080NT lethal: -20%

What do the screens show for `CN(C(=O)Cc1ccc(Cl)c(Cl)c1)C(CN1CCCC1)c1cccc(N=C=S)c1` (configuration not stated)?
DT40 TDP1 CPT: 5.2µM*; DT40 TDP1 no CPT: 3.3µM*

How did COc1ccc2c3c1O[C@H]1[C@@H](O)C=C[C@H]4[C@@H](C2)NCC[C@@]341 do in these assays?
DT40 TDP1 CPT: -7%[92.5 µM]; DT40 TDP1 no CPT: inconclusive

How did C[C@]12CC[C@@H]3c4ccc(O)c(O)c4CC[C@H]3[C@@H]1CC[C@@H]2O do in these assays?
DT40 TDP1 CPT: 26µM*; DT40 TDP1 no CPT: 13µM*; HT1080 IDH1KD tx: inconclusive; HepG2 viability: -49%; TGFb inhibitor: inconclusive; HT1080NT lethal: inconclusive

How did CC(C)(C)OC(=O)c1ncn2c1[C@@H]1CCCN1C(=O)c1c(Br)cccc1-2 do in these assays?
DT40 TDP1 CPT: 6%; DT40 TDP1 no CPT: inconclusive

Results for CCn1nc(-c2ccccc2)nc2c(=O)n(C)c(=O)nc1-2 ?
DT40 TDP1 CPT: 1.3µM*; DT40 TDP1 no CPT: 2.6µM*; HT1080 IDH1KD tx: 5.8µM*; HepG2 viability: -96%; TGFb inhibitor: 0.56µM*; HT1080NT lethal: 4.1µM*

What do the screens show for `CCOc1ccc(C2c3c(-c4ccccc4O)n[nH]c3C(=O)N2Cc2ccncc2)cc1` (configuration not stated)?
DT40 TDP1 CPT: 7.3µM*; DT40 TDP1 no CPT: 5.2µM*; HepG2 viability: -6%; TGFb inhibitor: inconclusive

What do the screens show for `COC(=O)C1=C(c2ccc(-c3ccccc3)c(F)c2)C[C@@H]2CC[C@H]1N2C(=O)NC1Cc2ccccc2C1`?
DT40 TDP1 CPT: inconclusive; DT40 TDP1 no CPT: inconclusive; HT1080 IDH1KD tx: -13%; HepG2 viability: -10%; TGFb inhibitor: -23%; HT1080NT lethal: -9%

How did CC(=O)OC(C)(C)/C=C/C(=O)[C@](C)(O)C1[C@H](O)C[C@@]2(C)C3CC=C4C(C[C@H](O)C(=O)C4(C)C)[C@]3(C)C(=O)C[C@]12C (some centres not stated) do in these assays?
DT40 TDP1 CPT: 0.0082µM*; DT40 TDP1 no CPT: 0.021µM*; HT1080 IDH1KD tx: 0.033µM*; HepG2 viability: -19%; TGFb inhibitor: inconclusive; HT1080NT lethal: inconclusive

What do the screens show for `CCOC(=O)[C@]12Cc3cc(N(C)C)ccc3[C@H]1N(Cc1ccccc1)C(=O)c1ccccc12`?
DT40 TDP1 CPT: 13µM*; DT40 TDP1 no CPT: 6.5µM*; HT1080 IDH1KD tx: -4%; HepG2 viability: -4%; TGFb inhibitor: inconclusive; HT1080NT lethal: -8%

How did NC(CP(=O)(O)O)C(=O)O (configuration not stated) do in these assays?
DT40 TDP1 CPT: -2%; DT40 TDP1 no CPT: -4%

Results for CCOP(=O)(OCC)c1nc(-c2ccc(F)cc2)oc1NCc1ccccc1 ?
DT40 TDP1 CPT: inconclusive; DT40 TDP1 no CPT: -52%; HT1080 IDH1KD tx: -8%; HepG2 viability: -7%; TGFb inhibitor: -5%; HT1080NT lethal: inconclusive

Results for Cc1cc2c(s1)Nc1ccccc1N=C2N1CCN(C)CC1 ?
DT40 TDP1 CPT: inconclusive; DT40 TDP1 no CPT: inconclusive; HT1080 IDH1KD tx: 8%; HepG2 viability: -20%; TGFb inhibitor: 2%; HT1080NT lethal: -2%

How did O=C(O)C1Cc2ccccc2N2CCCC12 (configuration not stated) do in these assays?
DT40 TDP1 CPT: -28%; DT40 TDP1 no CPT: -7%; HT1080 IDH1KD tx: -7%; HepG2 viability: 10%; TGFb inhibitor: 6%; HT1080NT lethal: -12%

Results for NCC(CC(=O)O)c1ccc(Cl)s1 (configuration not stated) ?
DT40 TDP1 CPT: 11%; DT40 TDP1 no CPT: -1%

Results for Cc1nnc2n1-c1sc(CCc3ccc(CC(C)C)cc3)cc1C(c1ccccc1Cl)=NC2C (configuration not stated) ?
DT40 TDP1 CPT: inconclusive; DT40 TDP1 no CPT: 12µM*

What do the screens show for `O=C(CN1CC(c2ccccc2)CC1=O)Nc1cccc(F)c1` (configuration not stated)?
DT40 TDP1 CPT: 3%; DT40 TDP1 no CPT: -6%; HT1080 IDH1KD tx: -2%; HepG2 viability: 7%; TGFb inhibitor: 6%; HT1080NT lethal: 14%

What do the screens show for `CCc1ccc(NC(=O)Cn2c(=O)oc3cc(S(=O)(=O)N4CCCCCC4)ccc32)cc1`?
DT40 TDP1 CPT: 12µM*; DT40 TDP1 no CPT: 9.2µM*; HepG2 viability: -42%

Results for O=C(CNC(=O)c1ccccc1)NCC(=O)OCC(=O)c1ccc([N+](=O)[O-])cc1 ?
DT40 TDP1 CPT: inconclusive; DT40 TDP1 no CPT: inconclusive; HT1080 IDH1KD tx: -12%; HepG2 viability: 3%; TGFb inhibitor: 2%; HT1080NT lethal: -12%

What do the screens show for `COc1cccc2c1C(=O)c1c(O)c3c(c(O)c1C2=O)C[C@@](O)(C(=O)CO)C[C@@H]3O[C@H]1C[C@H](N)[C@H](O[C@@H]2CCCCO2)[C@H](C)O1`?
DT40 TDP1 CPT: 0.19µM*; DT40 TDP1 no CPT: 0.34µM*
